Reference: the supplement of paper PMC7801607

Assays:
CHO = test: % viability of CHO cells (MTT); higher = less toxic; settings: 48 h
Method in brief: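 CHO cells seeded at 10^6 cells/well were exposed to compound at 2 or 20 µM for 48 h. Survival, as percent of untreated cells, was measured with the colorimetric tetrazolium (MTT) assay.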

HepG2-A16-CD81 = test: % inhibition of HepG2 viability (CellTiter-Glo); higher = more toxic; settings: 5 µM;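 further: HepG2-A16-CD81 hepatoma cells plated as in the liver-stage assay but without sporozoites, with DMSO wells as negative and 25 µM puromycin as positive control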
[1] = system: Plasmodium falciparum NF54 stage IV/V gametocytes; test: % inhibition of gametocyte viability (PrestoBlue); higher = more inhibition; settings: 48 h
Method in brief: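 Compound was tested at 1 or 5 µM against Stage IV/V NF54 gametocytes plated at 100 µL/well (2% gametocytaemia, 5% haematocrit). After 48 h of stationary, hypoxic incubation at 37 °C, 10 µL PrestoBlue was added for 2 h before reading 612 nm fluorescence from 70 µL of transferred supernatant. Gametocyte viability inhibition, as a percentage, was scaled against vehicle and kill controls from a single run.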

[2] = system: Plasmodium falciparum NF54 asexual blood stage; test: % inhibition of asexual blood stage proliferation (pLDH); higher = more inhibition; settings: 72 h
Method in brief: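 In 96-well plates, compound at 2 or 20 µM was added to Plasmodium falciparum NF54 ring-stage cultures (1% haematocrit, 2% parasitaemia). Plates were incubated for 72 h at 37 °C in 4% CO2, 3% O2 and 93% N2, and survival was then read at 620 nm using the parasite lactate dehydrogenase assay. Inhibition of asexual proliferation, expressed as a percentage, was normalised to controls.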

[3] = system: Plasmodium falciparum NF54 stage IV/V gametocytes; test: % inhibition of gametocyte viability (ATP bioluminescence); higher = more inhibition; settings: 24 h
Method in brief: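 Density gradients were used to enrich stage IV/V NF54 gametocytes, which were then seeded into 96-well plates at 30,000 per well with compound at 1 or 5 µM. The plates were incubated at 37 °C for 24 h, and ATP was measured with the Promega BacTiter Glo bioluminescence system. Percent inhibition of gametocyte viability was normalised to the plate controls from a single run.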

[4] = system: Plasmodium falciparum NF54 stage IV/V gametocytes; test: % inhibition of gametocyte viability (luciferase reporter); higher = more inhibition; settings: 48 h
Method in brief: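 Compound at 1 or 5 µM was added to stage IV/V NF54-Pfs16-GFP-Luc gametocytes (2% gametocytaemia, 2% haematocrit) and incubated stationary and hypoxic at 37 °C for 48 h. A GloMax-Multi+ reader measured luminescence over 10 s integration on 30 µL lysate plus 30 µL Promega luciferin substrate. Percent inhibition values were normalised to controls within a single run.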

Compound | % viability of CHO cells (CHO; 2 µM) | % viability of CHO cells (CHO; 20 µM) | % inhibition of HepG2 viability (HepG2-A16-CD81) | % inhibition of gametocyte viability ([1]; 1 µM) | % inhibition of gametocyte viability ([1]; 5 µM) | % inhibition of asexual blood stage proliferation ([2]; 2 µM) | % inhibition of asexual blood stage proliferation ([2]; 20 µM) | % inhibition of gametocyte viability ([3]; 1 µM) | % inhibition of gametocyte viability ([3]; 5 µM) | % inhibition of gametocyte viability ([4]; 1 µM) | % inhibition of gametocyte viability ([4]; 5 µM)
OCCCCn1cnc2c(O)nc(NCc3ccc(Cl)c(Cl)c3)nc21 | 95.4% | 106% | 5.96% | < 0% | < 0% | 18.9% | 91.1% | < 0% | < 0% | < 0% | < 0%
Nc1nc(F)nc2c1ncn2[C@H]1O[C@@H](CO)[C@H](O)[C@@H]1O | 33.8% | 4.44% | 77.8% | 21.2% | 19.8% | 67.3% | 72.4% | 11.1% | < 0% | 4.93% | 35.8%
O=C(Nc1cccc(C2=NCCN2)c1)c1ccc(-c2ccc(C(=O)Nc3cccc(C4=NCCN4)c3)cc2)cc1 | 90.2% | 96.3% | 14.5% | 31.3% | 62.4% | 54% | 41.2% | 7.89% | 38% | < 0% | 59.1%
CCOc1noc2cc(OCCC3CCN(c4ccc(C)nn4)CC3)ccc12 | 66.5% | 58% | 1.58% | 16.1% | 23.3% | 84.1% | 70.5% | 6.06% | 0.657% | 6.47% | 5.12%
CC(=N)N1CC[C@H](SC2=C(C(=O)O)N3C(=O)[C@@H]([C@@H](C)O)[C@H]3C2)C1 | 85.2% | 33.9% | -4.07% | < 0% | < 0% | 5.77% | 14.6% | < 0% | < 0% | < 0% | 0.678%
